We go through 36 compounds from PubChem BioAssay AID651947 (Broad Institute, 2012).

The structures appear in SMILES notation. Entries with a potency or affinity are not part of this list. Results filed as inconclusive are left out. Activity calls are given as the source filed them.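 Rule for the calls: active = luminescence drop in HepG2 cells whose fitted half-effect dose is at most twice the top valid dose; inconclusive = flat curve with 30 to 70% signal loss, or unreliable fit; inactive = the rest.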

The test in a line: cytotoxicity in HepG2 cells, dose response, cytotoxicity control, cell-based, plate reader, dry powder (AID 651947). Particulars: HepG2 viability, ATP luminescence (CellTiter-Glo), 48 h, hits give low values; at 26 µM unless noted. For orientation: In ATP-based viability assays light output follows the ATP content of the culture.
`Fc1ccc(-c2nnc(SCc3cn(Cc4ccccc4)nn3)o2)cc1`: the max activity was 22.1% [at 3 µM] (inactive).

With `N#Cc1ccc(-c2nnc(SCc3ccccc3)o2)cc1`, the max activity was 15.9% [at 1.6 µM] (inactive).

In the case of `Clc1ccc(CSc2nnc(-c3ccccc3)o2)cc1`, the max activity is -22.7% [at 0.8 µM] (inactive).

As for `CN(C)CCSc1nnc(-c2ccccc2)o1`, the max activity was -18.8% [at 0.195 µM] (inactive).

`COc1ccccc1-c1nnc(SCc2ccccc2)o1`: the max activity was -18.4% [at 0.195 µM] (inactive).

Turning to `c1ccc(-c2nnc(SC(c3ccccc3)c3ccccc3)o2)cc1`, the max activity is -33% [at 0.8 µM] (inactive).

Turning to `CC1(O)CN(CCSc2nnc(-c3ccccc3)o2)C1`, the max activity is -33.4% [at 0.195 µM] (inactive).

`FC(F)(F)c1cccc(-c2nnc(SCc3ccccc3)o2)c1`: the max activity was 20.7% [at 12 µM] (inactive).

With `N#Cc1ccc(CSc2nnc(-c3ccccc3)o2)cc1`, the max activity is -47.6% [at 3 µM] (inactive).

As for `[O-][n+]1ccccc1CSc1nnc(-c2ccccc2)o1`, the max activity is -47.8% [at 1.6 µM] (inactive).

`CS(=O)(=O)c1ccc(-c2nnc(SCc3ccccc3)o2)cc1`: the max activity was -40.3% (inactive).

For `c1ccc(CSc2nnc(-c3ccncc3)o2)cc1`, the max activity is -43.6% [at 0.38 µM] (inactive).

Turning to `Clc1cccc(-c2nnc(SCc3ccccc3)o2)c1`, the max activity is -48.3% [at 3 µM] (inactive).

Regarding `Brc1ccc(CSc2nnc(-c3ccccc3)o2)cc1`, the max activity was 32.4% [at 6 µM] (inactive).

On to `FC1(F)CN(CCSc2nnc(-c3ccccc3)o2)C1`, for which the max activity was -36.2% [at 0.8 µM] (inactive).

For `FC(F)(F)c1ccc(-c2nnc(SCc3ccccc3)o2)cc1`, the max activity was 17.4% [at 3 µM] (inactive).

With `Fc1ccc(-c2nnc(SCc3ccccc3)o2)cc1`, the max activity was 14.5% (inactive).

Turning to `Cc1cccc(CSc2nnc(-c3ccccc3)o2)c1`, the max activity was -51.5% [at 0.195 µM] (inactive).

On to `FC(F)(F)Oc1ccccc1CSc1nnc(-c2ccccc2)o1`, for which the max activity was -50.7% [at 1.6 µM] (inactive).

`Brc1cccc(-c2nnc(SCc3ccccn3)o2)c1`: the max activity is -18% [at 1.6 µM] (inactive).

As to `Cc1ccc(CSc2nnc(-c3ccccc3)o2)cc1`, the max activity was 15.4% [at 3 µM] (inactive).

For `c1ccc(-c2nnc(SCc3cscn3)o2)cc1`, the max activity is -61.2% [at 12 µM] (inactive).

For the compound `Fc1ccc(-c2nnc(SCc3cn(-c4ccccc4)nn3)o2)cc1`, the max activity is -8.15% (inactive).

As for `COc1cccc(-c2nnc(SCc3ccccc3)o2)c1`, the max activity is 22.1% [at 12 µM] (inactive).

As for `c1ccc(CNc2nnc(-c3ccccc3)o2)cc1`, the max activity is 25.5% [at 0.195 µM] (inactive).

With `CS(=O)(=O)c1ccccc1-c1nnc(SCc2ccccc2)o1`, the max activity is 22.6% [at 3 µM] (inactive).

On to `c1ccc(-c2nnc(SCc3ccccn3)o2)cc1`, for which the max activity is 18.8% (inactive).

`O=S(Cc1ccccc1)c1nnc(-c2ccccc2)o1` (stereo unspecified): the max activity was -53.1% (inactive).

For `Clc1ccc(-c2nnc(SCc3cn(-c4ccccc4)nn3)o2)cc1`, the max activity was -13% [at 3 µM] (inactive).

Turning to `c1ccc(CCc2nnc(SCc3ccccc3)o2)cc1`, the max activity is 22.3% [at 3 µM] (inactive).

Take `c1ccc(-c2nnc(SCCN3CCN(c4ccccc4)CC3)o2)cc1`: the max activity is -48.3% [at 12 µM] (inactive).

Take `O=S(=O)(Cc1ccccc1)c1nnc(-c2ccccc2)o1`: the max activity is -24.8% (inactive).

In the case of `O=S(Cc1cn(-c2ccccc2)nn1)c1nnc(-c2ccc(Cl)cc2)o1` (stereo unspecified), the max activity is -41.8% [at 12 µM] (inactive).

For the compound `COCCOCCSc1nnc(-c2ccccc2)o1`, the max activity is -8.39% [at 1.6 µM] (inactive).

For `COc1cccc(CSc2nnc(-c3ccccc3)o2)c1`, the max activity is 25.7% (inactive).

`Fc1ccc(-c2nnc(SCc3ccccn3)o2)cc1`: the max activity was -30.7% [at 1.6 µM] (inactive).
